Molecules are shown by their SMILES. Inconclusive results are not listed. Active and inactive are the calls of the source. Calls come from the whole dose curve; as a rule, active = well fitted cell-killing curve with a large enough effect in the repeat runs; inconclusive = weak or mixed curves, or effect the other way; inactive = no such curve, though single readings can be large or run the other way.

A short description of the assay: qHTS assay to identify small molecule antagonists of the glucocorticoid receptor (GR) signaling pathway - cell viability counter screen (AID 720693). Note: nearly all actives have a fitted effect of over 55% in size. Conditions: GR-bla HeLa viability, CellTiter-Glo luminescence, 18 h, with 5 nM dexamethasone present; series mostly up to 58.5 µM. Background: qHTS replaces the single test concentration by a dilution series.
`CC(=O)c1ccccc1`: the result was inactive.
For `COS(C)(=O)=O` the value was “inactive”; for `OC[C@H]1O[C@@](CO)(O[C@H]2O[C@H](CO)[C@@H](O)[C@H](O)[C@H]2O)[C@@H](O)[C@@H]1O`, “inactive”; for `O=C(O)CC(C(=O)O)C(CC(=O)O)C(=O)O` (centres undefined), “inactive”.
Then `COCCCOc1ccnc(CS(=O)c2nc3ccccc3[nH]2)c1C` (centres undefined), with “inactive”; and `CC(C)c1ccc(S(=O)(=O)O)cc1`, with “inactive”.
For `CCCSc1ccc2nc(NC(=O)OC)[nH]c2c1` the value was “inactive”; for `CCN(CC)CCCC(C)Nc1ccnc2cc(Cl)ccc12` (centres undefined), “inactive”; for `C=CCOC(=O)c1ccccc1C(=O)OCC=C`, “inactive”.
For the compound `O=P(OC(CCl)CCl)(OC(CCl)CCl)OC(CCl)CCl`, the result was inactive.
Then `CC1CCC2CC1C2(C)C` (centres undefined), with “inactive”.
Then `O=C(Oc1ccccc1)c1ccccc1`, with “inactive”; and `COc1ccc(Nc2ccccc2)c(C)c1`, with “inactive”.
For `O=C1CCC(N2C(=O)c3ccccc3C2=O)C(=O)N1` (centres undefined) the value was “inactive”; for `CCCCCC/C(C=O)=C\c1ccccc1`, “inactive”; for `CC1=C(C)S(=O)(=O)CCS1(=O)=O`, “inactive”.
`COc1ccc(Cl)cc1C(=O)NCCc1ccc(S(=O)(=O)NC(=O)NC2CCCCC2)cc1`: the outcome was inactive.
For `O=C(O)c1ccc(C(=O)O)cc1` the value was “inactive”.
Then `O=c1[nH]c(=O)n([C@H]2C[C@H](O)[C@@H](CO)O2)cc1Br`, with “inactive”; and `COc1ccc2cc([C@H](C)C(=O)O)ccc2c1`, with “inactive”.
For `CCc1ccc(CCOc2ccc(CC3SC(=O)NC3=O)cc2)nc1` (centres undefined) the value was “inactive”; for `Cc1occc(=O)c1O`, “inactive”; for `Cc1ccc2oc(=O)ccc2c1`, “inactive”.
With `CN(C)CCCN`, the call was inactive.

The values are drawn from PubChem BioAssay (Tox21).
